Most compounds without a hit are left out; they make up all but 1.3% or so of the library.
GLD-1 RNA inh: GLD-1/TGE RNA complex disruptors, primary screen, biochemical, fluorescence polarization. Female germline-specific tumor suppressor gld-1 (Caenorhabditis elegans), Q17339. purified GLD-1 + fluorescein TGE RNA. inhibition, % at 5.96 µM. 320,000 compounds, 0.44% hits. AID 2280, 2010;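 active means percent inhibition above a per-plate cutoff, the plate mean of test compounds plus 3 SD, cut at about 30% in these data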
MEX-5 binding: MEX-5 zinc finger RNA-binding disruptors – biochemical, C. elegans, fluorescence polarization, MLPCN library, primary screen | 300,000 compounds, 0.38% hits | Zinc finger protein mex-5 (Caenorhabditis elegans), Q9XUB2 | MEX-5/FITC-TCR2 RNA binding; active compounds read low | AID 1832, 2009 | activity score (negative = inhibition of binding), % at 10 µM;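 active means inhibition past about -25% in most replicates, and total fluorescence under double the plate's negative control median, limit read from the data; inconclusive means replicates evenly split on the limit, or fluorescence at least double controls; inactive means too little inhibition in most replicates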
Target sequence (Q9XUB2 whole entry, looked up): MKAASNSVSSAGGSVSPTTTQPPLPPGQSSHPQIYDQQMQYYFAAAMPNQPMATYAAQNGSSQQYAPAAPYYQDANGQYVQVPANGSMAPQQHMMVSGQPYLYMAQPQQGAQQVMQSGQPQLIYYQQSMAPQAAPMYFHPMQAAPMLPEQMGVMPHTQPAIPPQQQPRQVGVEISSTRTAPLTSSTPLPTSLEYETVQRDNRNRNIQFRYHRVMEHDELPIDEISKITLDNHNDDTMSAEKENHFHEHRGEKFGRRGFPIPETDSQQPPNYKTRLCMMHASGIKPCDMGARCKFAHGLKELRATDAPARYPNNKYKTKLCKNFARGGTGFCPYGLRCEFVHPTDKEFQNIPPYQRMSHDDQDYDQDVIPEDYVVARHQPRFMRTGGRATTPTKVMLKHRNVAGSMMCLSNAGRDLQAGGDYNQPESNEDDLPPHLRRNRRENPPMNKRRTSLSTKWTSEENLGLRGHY
MCL1 BIM primary: inhibitors of MCL1 binding to BIM-BH3, primary screen, biochemical, fluorescence polarization; Induced myeloid leukemia cell differentiation protein Mcl-1 (Homo sapiens), Q07820; GST-MCL1 / FITC-Bim-BH3 fluorescence polarization; inhibition, % at 10.9 µM; 320,000 compounds, 0.68% hits; AID 2057, 2009;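 active means inhibition above the mean inhibition of all tested compounds plus 3 SD, set per campaign, cut at about 40% in these data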;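 further: higher means more loss of mP so more displacement of Bim peptide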
EBV gp42 block: Epstein-Barr virus gp42 inhibitors, primary screen, biochemical, uHTS, fluorescence polarization. Fluorescence polarization binding assay, mP read-out. inhibition, % (tested at 21.74 µM). 220,000 compounds, 0.42% hits; in the data active means inhibition above about 50%
BCLXL inh: inhibitors of human Bcl-xL, primary screen, biochemical, fluorescence polarization, HTS. GST-Bcl-xL / FITC-Bim BH3 peptide fluorescence polarization. inhibition, % at 10.9 µM. 320,000 compounds, 0.7% hits;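 active means inhibition above the mean of all tested compounds plus 3 SD, cutoff set per campaign, cut at about 30% in these data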;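 further: inhibitors lower millipolarization by displacing the labeled peptide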
Target sequence (Q07817 whole entry, looked up): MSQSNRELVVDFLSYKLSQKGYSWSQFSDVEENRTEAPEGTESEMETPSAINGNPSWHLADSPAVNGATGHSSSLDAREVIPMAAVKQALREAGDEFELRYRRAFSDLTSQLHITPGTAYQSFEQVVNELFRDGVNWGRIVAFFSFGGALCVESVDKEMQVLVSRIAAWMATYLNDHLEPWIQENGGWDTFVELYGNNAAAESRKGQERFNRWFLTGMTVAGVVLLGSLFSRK
Bcl-xL conf: Bcl-xL inhibitors blocking Bim BH3 binding, confirmation, counter-screen for MCL1 inhibitor project, biochemical, fluorescence polarization | shares compounds with MCL1 BIM primary | GST-Bcl-xL / FITC-Bim BH3 peptide FP binding | inhibition, % at 10.9 µM | 1,700 compounds, 54% hits;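 active means inhibition above a cutoff equal to the mean inhibition of all tested compounds plus 3 SD, cut at about 30% in these data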
MCL1 inh confirm: inhibitors of MCL1 binding to BIM-BH3, confirmation, biochemical, fluorescence polarization, triplicate; shares compounds with MCL1 BIM primary; GST-MCL1 / FITC-Bim-BH3 fluorescence polarization; 1,700 compounds, 61% hits; inhibition, % at 10.9 µM;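 active means inhibition above the average of all tested compounds plus 3 SD, cut at about 40% in these data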
Each line names hits and unclear results; the compound was inactive in the other large screens (follow-up assays come after a bar, where shown).

COc1ccc(-n2ncc3c2CC(C)(C)CC3NC(=O)CCn2cncn2)cc1 (centres undefined)	none (no result: GLD-1 RNA inh, MCL1 BIM primary, EBV gp42 block, BCLXL inh)
Cc1c(C(=O)N2CCN(S(=O)(=O)c3cc(F)ccc3F)CC2)oc2ccccc12	none (no result: MEX-5 binding, EBV gp42 block)
O=C(N/N=C/c1ccc(Cl)cc1Cl)c1ccncc1	none (no result: EBV gp42 block)
O=C(CN1CCOCC1)NNC(=S)Nc1ccc(Cl)cc1	MCL1 BIM primary 55 | Bcl-xL conf inactive | MCL1 inh confirm inactive
COC(=O)C1CSc2[nH]c(=O)sc2C1c1ccccc1 (centres undefined)	GLD-1 RNA inh 84.2, MEX-5 binding -56.9, MCL1 BIM primary 118.6, BCLXL inh 106.6 | Bcl-xL conf 88.0 | MCL1 inh confirm 109.1
O=C(CSc1ccc(-c2ccco2)nn1)c1ccccc1	MCL1 BIM primary 42 | Bcl-xL conf inactive | MCL1 inh confirm inactive
O=c1ccc2cc3c([nH]c4ccc(Br)cc43)oc-2c1O	MEX-5 binding -79.0, MCL1 BIM primary 85.4, BCLXL inh 46.3 | Bcl-xL conf inactive | MCL1 inh confirm 68.8
Cc1ccccc1OCC(=O)OCC(=O)Nc1ncc(Cl)c(C)c1Cl	MCL1 BIM primary 41 (no result: MEX-5 binding, EBV gp42 block) | Bcl-xL conf inactive | MCL1 inh confirm 47
CC(C(=O)Nc1ccc(O)cc1C(=O)O)N1C(=O)/C(=C\c2cccs2)SC1=S (centres undefined)	MCL1 BIM primary 58 (no result: EBV gp42 block) | Bcl-xL conf inactive | MCL1 inh confirm inactive
COCCCNC(=O)/C(C#N)=C/c1c(N2CCN(c3ccccc3)CC2)nc2c(C)cccn2c1=O	MCL1 BIM primary 99, BCLXL inh 91 (no result: EBV gp42 block) | Bcl-xL conf 37 | MCL1 inh confirm 41
COc1ccc2c3c(cccc13)C(=O)N(O)C2=O	MCL1 BIM primary 69, EBV gp42 block 75, BCLXL inh 69 | Bcl-xL conf 67 | MCL1 inh confirm 77
CCOc1ccc(-c2nc(-c3cccnc3)no2)cc1OCC	none
Cc1c(N)cccc1N	MCL1 BIM primary 52, BCLXL inh 69 (no result: MEX-5 binding, EBV gp42 block) | Bcl-xL conf inactive | MCL1 inh confirm inactive
Cc1ccccc1OCc1nnc(SCC(=O)NCc2ccco2)n1C	none
O=C(NCCC(=O)N(CCc1ccccc1)Cc1ccccc1)c1ccc(Br)cc1	none (no result: EBV gp42 block)
COc1ccc(C(=O)Nc2nnc(Cc3cccs3)s2)cc1OC	none
CN(C)C(=O)c1ccc(-n2cnc3ccccc3c2=O)cc1	none
CCCCCCCCOc1ccc(C2OC34CCCCC3C(C#N)(C#N)C2(C#N)C(=N)O4)cc1 (centres undefined)	GLD-1 RNA inh 107, MEX-5 binding -87, MCL1 BIM primary 180, BCLXL inh 157 | Bcl-xL conf 107 | MCL1 inh confirm 124
CCOC(=O)COc1ccc(C(=O)Nc2cccc(Cl)c2C)cc1	none
COc1ccc(S(=O)(=O)N2CCN(C(=O)CNC(=O)c3ccc4c(c3)OCO4)CC2)cc1	none (no result: EBV gp42 block)
CN(C)c1ccc(/C=C2\SC(=O)N(CC(O)Cn3c4ccccc4c4ccccc43)C2=O)cc1 (centres undefined)	GLD-1 RNA inh 133, MEX-5 binding inconclusive, MCL1 BIM primary 80, EBV gp42 block 115, BCLXL inh 133 | Bcl-xL conf inactive | MCL1 inh confirm inactive
CCCNc1c(F)c(F)c2c(C)c3ccccc3nc2c1F	GLD-1 RNA inh 83, MEX-5 binding -29, MCL1 BIM primary 125, EBV gp42 block 134, BCLXL inh 114 | Bcl-xL conf 106 | MCL1 inh confirm 123
COc1cc(NC(=O)c2cc(-c3ccccc3Cl)on2)cc(OC)c1OC	none (no result: EBV gp42 block)
COc1ccc(NC(=O)c2cccc(S(=O)(=O)N3CCc4ccccc43)c2)cn1	GLD-1 RNA inh 49, MCL1 BIM primary 60, BCLXL inh 61 | Bcl-xL conf 46 | MCL1 inh confirm 58
O=C(NC1CCCC1)c1ccc2nc(-c3ccco3)c(-c3ccco3)nc2c1	MCL1 BIM primary 64, BCLXL inh 41 (no result: MEX-5 binding) | Bcl-xL conf 40 | MCL1 inh confirm 76
O=C(NCCO)c1ccc2nc(-c3ccco3)c(-c3ccco3)nc2c1	MEX-5 binding -39, MCL1 BIM primary 56, BCLXL inh 43 | Bcl-xL conf 60 | MCL1 inh confirm 77
CCOc1cc2[nH]c(=S)n(CCOC)c(=O)c2cc1OCC	none
COc1cc(CC(=O)OCC(=O)NCC(C)C)cc(OC)c1OC	none
C=CCN1C(=O)C2(OCCO2)c2cc(C)ccc21	MCL1 BIM primary 40 (no result: EBV gp42 block) | Bcl-xL conf inactive | MCL1 inh confirm inactive
CC(c1nc2ccccc2c(=O)[nH]1)N(C)c1ccc2ccccc2c1 (centres undefined)	GLD-1 RNA inh 77.8, MCL1 BIM primary 86.5, BCLXL inh 74.2 | Bcl-xL conf inactive | MCL1 inh confirm inactive
Oc1ccc(/C=N/Nc2cc(N3CCCC3)nc(N3CCCC3)n2)cc1O	MCL1 BIM primary 47.9 | Bcl-xL conf inactive | MCL1 inh confirm inactive
COc1ccc2c(Cl)c(C(=O)N/N=C/c3ccc4c(c3)OCO4)sc2c1	none
C=CCOC(=O)C1=C(C)Nc2ncnn2C1c1cc(Br)ccc1F (centres undefined)	none
COc1ccc(NS(=O)(=O)c2ccc3c(c2)[C@H]2C=CC[C@H]2[C@@H](c2ccc(C(=O)O)cc2)N3)cc1	MEX-5 binding -61, MCL1 BIM primary 54 (no result: EBV gp42 block) | Bcl-xL conf inactive | MCL1 inh confirm inactive
Cc1ccc2[nH]c3c(c2c1)CN(C(=O)CN1CCN(Cc2ccc4c(c2)OCO4)CC1)CC3	none
COc1ccccc1OCc1nnc(SCC(=O)NCc2ccco2)n1Cc1ccco1	MCL1 BIM primary 45.9 | Bcl-xL conf inactive | MCL1 inh confirm inactive
CCCCOC(=O)C(C#N)c1nc2ccccc2nc1N1CCOCC1 (centres undefined)	none
Cc1c(Br)c(=O)oc2c(Br)c(O)c(O)cc12	MCL1 BIM primary 68.0 | Bcl-xL conf 35.7 | MCL1 inh confirm 83.9
CCOc1ccccc1NC(=S)N1CCC(NC(=O)C(C)(C)C)CC1	none
Cc1cc(C)c2nc(-c3ccccn3)cc(C(=O)Nc3ccc(S(=O)(=O)Nc4cc(C)on4)cc3)c2c1	none
O=C(NCc1ccc2[nH]c3c(c2c1)CCCC3)N1CCOCC1	GLD-1 RNA inh 40.2, MCL1 BIM primary 66.5, BCLXL inh 64.3 | Bcl-xL conf 52.6 | MCL1 inh confirm 72.4
Oc1ccc(/C=N/Nc2ccnc3cc(Cl)ccc23)c(O)c1O	MCL1 BIM primary 54 (no result: EBV gp42 block) | Bcl-xL conf 33 | MCL1 inh confirm inactive
Nc1cc2c(cc1[N+](=O)[O-])OCO2	MCL1 BIM primary 44 | Bcl-xL conf 41 | MCL1 inh confirm 78
